Hits are enriched below; roughly 21% of the tested compounds scored in any of these assays.
HCMV antiviral = qHTS Assay for inhibitors of the human cytomegalovirus (HCMV) | activity change, negative = inhibition, % at 57.5 µM | HFF cells, HCMV-luciferase reporter, 72 h; stronger effect = lower value | AID 1259415, 2018 | 410,000 tested, 4.5% active; in the data active = activity change below about -60%; inconclusive = no clear call, values can overlap the other calls; inactive = above about -39%; also: % is scaled to controls: 0 for no effect and ±100 for the full control effect
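Screen run at 2 compound doses on HFFs infected with reporter HCMV, MOI 1 PFU/cell. Luciferase activity from cell lysates at 72 h post infection gave inhibition relative to buffer-only and Salinomycin wells.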
Pf growth 96h = Primary qHTS for delayed death inhibitors of the malarial parasite plastid, 96 hour incubation | P. falciparum luciferase reporter growth, 96 h | Potency, µM (highest dose often 28.7 µM), for the others: at the top dose activity change, negative = inhibition, hits mostly inhibitors | 320,000 tested, 6.9% active | AID 504834, 2011; also: potency is read from the fitted curve at half-maximal effect; % is scaled to controls: 0 for no effect and ±100 for the full control effect
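Readout is luminescence from an integrated firefly luciferase in P. falciparum. Red cells, 2% hematocrit and 0.05% parasitemia final, were cultured with compound through two parasite generations (96 hours) at 37 C, 5% CO2.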
HCV inh = qHTS Assay for Inhibitors of Hepatitis C Virus (HCV); Huh7.5.1 HCVcc-Cre infection, luciferase reporter, 44 h; Potency, µM (doses to about 41.8 µM), for inactives: top-dose activity change, negative = inhibition, most hits filed as inhibitors; 340,000 tested, 3.4% active; AID 651820, 2012; also: potency is read from the fitted curve at half-maximal effect; % is scaled to controls: 0 for no effect and ±100 for the full control effect
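Seed cells (1,000/well) for 4 h; treat with compound and infect with HCVcc-Cre, moi about 0.5. Incubate 44 h, then detect luciferase activity.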
Pf growth 48h = Primary qHTS for delayed death inhibitors of the malarial parasite plastid, 48 hour incubation; AID 504832, 2011; P. falciparum luciferase growth in erythrocytes, 48 h; 310,000 tested, 5.9% active; Potency, µM (series often up to 28.7 µM), without a hit: at the highest dose activity change, negative = inhibition, actives largely listed as inhibitors; also: potency is read from the fitted curve at half-maximal effect; % is scaled to controls: 0 for no effect and ±100 for the full control effect
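In quantitative HTS format, infected erythrocytes bearing luciferase-reporter parasites were treated for a single generation at 37 C. Luminescence after adding detection reagent served as the growth measure.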
Cycloheximide cs = Cycloheximide Counterscreen for Small Molecule Inhibitors of Shiga Toxin. cell reporter, cycloheximide protein synthesis inhibition counterscreen. max response, %. 300,000 tested, 12% active. AID 2314, 2010; in the data active = max response mostly above about 13%, no sharp cut-off; inactive = mostly below about 14%; also: read at 38.3 µM for the half of the compounds with a filed dose; 0% is about no effect
Shiga inhibitor = A qHTS for Small Molecule Inhibitors of Shiga Toxin. Vero cells, Shiga toxin protein synthesis inhibition reporter. inhibition, % at 38.7 µM. 290,000 tested, 9.2% active. AID 2315, 2010; in the data active = inhibition mostly above about 28%, no sharp cut-off; inactive = mostly below about 43%; also: 0% is about no effect
An asterisk follows results filed as active; ? = inconclusive; · = no result shown; ! = repeats disagree. Unless noted, calls follow the shape of the dose curve; as a rule, active = well fitted inhibition curve with a large enough effect; inconclusive = small, poorly fitted or top-dose-only effect, or another doubt; inactive = no such curve, though single readings can be large or run the other way.

SMILES	HCMV antiviral	Pf growth 96h	HCV inh	Pf growth 48h	Cycloheximide cs	Shiga inhibitor
CC(OC(=O)C1=COCCO1)C(=O)NC1(C#N)CCCCC1 (stereo not drawn)	19	·	13%	·	·	·
Cc1ccc(S(=O)(=O)N2CCN(C(=O)COc3ccc(Br)cc3)CC2)cc1	-24	?	3%	13µM*	·	·
O=C(CSc1nnc(-c2ccccc2)c(-c2ccccc2)n1)NCc1ccco1	-24	-24%	?	10µM*	13	0
CCc1cc([N+](=O)[O-])cc(CC)c1N	-20	?	11µM*	·	-2	-8
c1ccc(-c2cc(-c3ccncc3)nc3ccc4ccccc4c23)cc1	-29	-8%	10µM*	?	-2	-11
COC1OC(c2ccccc2)=C(c2cnc(N)nc2)c2ccc(F)cc21 (stereo not drawn)	-4	·	·	·	·	·
COc1ccc2c3n([n+]([O-])c2c1)CCN=C3c1ccc(Cl)cc1	-6	56%	13%	-16%	·	·
COc1cc(OC)nc(-n2ncc(Br)c(Br)c2=O)n1	-105*	13µM*	4µM*	?	-8	-24
CCCCNC(=O)CSc1nc2n[nH]c(C)c2c(=N)n1-c1cccc(C)c1	15	·	·	·	·	·
CCNc1nc(Oc2ccc(C(=O)OCC)cc2)nc(SC)n1	4	6%	?	12µM*	-4	-19
O=C(Nc1cc(C(F)(F)F)ccc1Cl)c1cc(-c2cccs2)nc2ccccc12	4	·	·	·	·	·
CCOc1ccc(Nc2c3ccccc3nc3ccccc23)cc1	-81*	2.1µM*	4µM*	2.9µM*	17	36*
COc1ccc(NC(=O)CSc2nnc(NC(=O)c3ccco3)s2)cc1OC	46	-8%	·	34%	0	-2
O=C(c1ccc(-c2ccccc2Cl)o1)N1CCC1	-4	23%	?	77%	·	·
O=C(c1cnccn1)N1CC(=O)N2[C@@H](CO)[C@H](c3ccc(Br)cc3)[C@@H]2C1	-23	·	·	·	·	·
N#C/C(=C\c1c[nH]c2ccccc12)C(=O)Nc1ncc(Cc2ccc(Cl)cc2Cl)s1	19	?	35µM*	-9%	-4	9
CC(=O)Cc1nsc(Nc2ccc3c(c2)OCCO3)n1	78	?	-13%	-15%	82*	96*
COC(=O)c1ccccc1NC(=O)c1cc(CN2CCOCC2)on1	13	·	·	·	·	·
Cc1ccc(NC(=O)CSc2nc3ccccc3c(=O)n2CCCN2CCCCC2)cc1Cl	-97*	?	2µM*	-15%	-16	-13
O=C(N/N=C/C(Cl)=C/c1ccccc1)c1ccc2c(c1)OCO2	33	?	?	1%	·	·
COc1ccccc1/C=N/Nc1cc(C)nc2ccc(C)cc12	27	?	?	-41%	26*	·
CCCCn1c(=N)n(CC(O)COc2ccc(C)cc2)c2ccccc21 (stereo not drawn)	-34	·	11µM*	2.3µM*	-5	-12
COc1ccc(CCNc2nc(-c3sc(N)nc3C)cs2)cc1OC	-11	?	-9%	?	10	-14
COc1ccc(OCC(=O)Nc2cccc(C(C)=O)c2)cc1	17	26%	18%	·	-1	-9
S=C(NCC1CCCO1)N1CCN(c2nc(-c3ccc(Cl)cc3)cs2)CC1 (stereo not drawn)	-63*	16%	?	?	-2	-7
COc1ccc(Br)cc1Cn1nnc(C(=O)Nc2cccc(SC)c2)c1N	-24	·	·	·	·	·
CSc1ccc(/C=N/n2c(C)cc(C)cc2=O)cc1	-15	49%	-2%	0%	27*	112*
CCC(CC)c1nc2ccccc2c(=O)[nH]1	-7	-1%	14%	11%	6	-10
c1ccc2oc(SCc3cn4ccsc4n3)nc2c1	88	?	-9%	128%	50*	119*
N#Cc1c2c(c(NCc3cccnc3)n3c1nc1ccccc13)CCC2	-7	·	3%	2.9µM*	-2	-5

Bioassay records: PubChem, National Center for Advancing Translational Sciences (NCATS)
